This passage reports growth results from PubChem BioAssay (NCI).

Some test systems named below: RPMI-8226 leukemia; OVCAR-8 ovarian; OVCAR-5 ovarian; OVCAR-4 ovarian; SK-OV-3 ovarian; IGROV1 ovarian; OVCAR-3 ovarian; HS 578T breast; NCI/ADR-RES ovarian.
What all share (experiment): NCI-60 one-dose screen, 48 h (100 = growth as untreated, 0 = no growth, -100 = all killed)
Holding throughout (settings): 10 µM unless noted

Molecules are shown by their SMILES. Compounds without any hit were thinned out: in the full panel of roughly 83,000, 20% have a hit.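 How to read the values: 0–100, growth inhibition (40 = 60% inhibited); 0, no net growth; -100 to 0, cell death (-40 = 40% of starting cells died; -100 = all dead).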 Values without a mark were called inactive. Calls of active or inactive are those of the source. The calls were made as follows: active = growth percent below 10; inactive = the rest.

In the case of `O=C(Nc1ccccc1)Oc1ccccc1-c1ccccc1`, the growth was 96.5% in the assay on RPMI-8226 leukemia; 98.4% with OVCAR-8 ovarian; 90.5% in the assay on OVCAR-5 ovarian; 103% in the assay on OVCAR-4 ovarian; 80.1% in the assay on SK-OV-3 ovarian; 107% in the assay on IGROV1 ovarian. The values for the growth in the assay with OVCAR-3 ovarian, in the assay on HS 578T breast and in the assay on NCI/ADR-RES ovarian were 106%, 93.3% and 99.9%, respectively.
For `CC1=NNC(=O)C1CCC(=O)N/N=C(\C)c1ccc2ccccc2c1` (stereo unspecified), the growth in the assay with RPMI-8226 leukemia was 107%; in the assay with OVCAR-8 ovarian, 102%; in the assay on OVCAR-5 ovarian it was 77.2%; in the assay with OVCAR-4 ovarian it was 117%; in the assay on SK-OV-3 ovarian it was 126%; with IGROV1 ovarian, 92.6%. The growth with OVCAR-3 ovarian is 105%; in the assay on HS 578T breast, 114%; in the assay with NCI/ADR-RES ovarian, 94.3%.
Regarding `O=C(Nc1ccc(Cl)cc1)Nc1ccc(Cl)c(Cl)c1`, the growth was -27.6% (active) in the assay with RPMI-8226 leukemia; 21.2% in the assay on OVCAR-8 ovarian; 23.9% in the assay with OVCAR-5 ovarian; 21.8% with OVCAR-4 ovarian; 20.2% in the assay on SK-OV-3 ovarian; 21.5% in the assay with IGROV1 ovarian. For the same compound, the growth is -31% (active) in the assay with OVCAR-3 ovarian, 33% in the assay on HS 578T breast and -18.8% (active) in the assay with NCI/ADR-RES ovarian.
As to `COc1cc2nnn3c4ncccc4c(N=O)c3c2cc1OC`, the growth with RPMI-8226 leukemia is -11.8% (active); in the assay with OVCAR-8 ovarian, 14.3%; with OVCAR-5 ovarian, 102%; with OVCAR-4 ovarian, 50.3%; with SK-OV-3 ovarian, 104%; in the assay on OVCAR-3 ovarian, 120%. Moreover, the growth is 116% with HS 578T breast and 44.6% with NCI/ADR-RES ovarian.
On to `Cc1cc2cc3cc(C)c(N)cc3[n+](C)c2cc1N`, for which the growth was -1.31% (active) in the assay with RPMI-8226 leukemia; 1.23% (active) in the assay on OVCAR-8 ovarian; 46.2% in the assay on OVCAR-5 ovarian; 10% in the assay on OVCAR-4 ovarian; 26% in the assay with SK-OV-3 ovarian; 16.1% in the assay with IGROV1 ovarian. The growth is 1.65% (active) in the assay on OVCAR-3 ovarian, 9.56% (active) in the assay on HS 578T breast and 48.5% with NCI/ADR-RES ovarian.
With `O=C1Nc2ccccc2/C1=C\c1cccc(/C=C2/C(=O)Nc3ccccc32)n1`, the growth in the assay with RPMI-8226 leukemia is -48.7% (active); in the assay on OVCAR-8 ovarian it was -6.07% (active); in the assay on OVCAR-5 ovarian, -69.5% (active); in the assay with OVCAR-4 ovarian, 11.6%; in the assay with SK-OV-3 ovarian, -88.6% (active); in the assay with IGROV1 ovarian it was -66.8% (active). Moreover, the values for the growth in the assay with OVCAR-3 ovarian, with HS 578T breast and in the assay with NCI/ADR-RES ovarian were -89.6% (active), -39.2% (active) and 16.1%, respectively.
As for `CC1=CC2(C)/C=C(C)/C=C\CC(O)/C=C3/C=CC(=C4C(=O)OC2(CC1C)C4=O)OC3` (stereo unspecified), the growth with RPMI-8226 leukemia is -23.8% (active); in the assay on OVCAR-8 ovarian it was 0.804% (active); in the assay on OVCAR-5 ovarian, -57.9% (active); with OVCAR-4 ovarian it was -40.6% (active); in the assay with SK-OV-3 ovarian, 94.6%; with IGROV1 ovarian, -49.1% (active). Also, the growth is -100% (active) with OVCAR-3 ovarian, -34% (active) with HS 578T breast and -61.8% (active) in the assay on NCI/ADR-RES ovarian.
With `COc1ccc(-c2cnnc3c(-c4cccc(C(F)(F)F)c4)cnn23)cc1`, the growth with RPMI-8226 leukemia was 45.8%; with OVCAR-8 ovarian, 19.6%; in the assay on OVCAR-5 ovarian, 81%; in the assay with OVCAR-4 ovarian, 35.7%; in the assay on SK-OV-3 ovarian, 15.1%; with IGROV1 ovarian, 64.1%. Further, the figures for the growth in the assay on OVCAR-3 ovarian, in the assay with HS 578T breast and in the assay on NCI/ADR-RES ovarian were 26.4%, 20.1% and 60.5%, respectively.
Regarding `COc1ccccc1/C=C1\COc2ccc(-c3ccccc3)cc2C1=O`, the growth in the assay with RPMI-8226 leukemia is -37.3% (active); in the assay with OVCAR-8 ovarian, 36.1%; in the assay with OVCAR-5 ovarian, 104%; in the assay with OVCAR-4 ovarian it was 76.1%; in the assay with SK-OV-3 ovarian, 50.7%; with IGROV1 ovarian, 56.6%. In addition, the growth is -29% (active) in the assay with OVCAR-3 ovarian, 38.9% in the assay with HS 578T breast and -45.6% (active) with NCI/ADR-RES ovarian.
In the case of `O=C(N/N=C/c1cccc(O)c1)c1ccccc1Nc1cccc(C(F)(F)F)c1`, the growth in the assay with RPMI-8226 leukemia was 87.5%; in the assay with OVCAR-8 ovarian, 75%; in the assay on OVCAR-5 ovarian, 92.3%; in the assay with OVCAR-4 ovarian it was 58.9%; with SK-OV-3 ovarian, 78.4%; in the assay with IGROV1 ovarian, 95.3%. The growth was 62.1% with OVCAR-3 ovarian, 91.8% in the assay on HS 578T breast and 83.4% with NCI/ADR-RES ovarian.
On to `CO[C@@H]1[C@H](N(C)C(=O)c2ccccc2)C[C@@H]2O[C@]1(C)n1c3ccccc3c3c4c(c5c6ccccc6n2c5c31)C(=O)NC4=O`, for which the growth is 67.1% in the assay with RPMI-8226 leukemia; 54% in the assay with OVCAR-8 ovarian; 57% with OVCAR-5 ovarian; 7.2% (active) in the assay with IGROV1 ovarian; 46.7% with OVCAR-3 ovarian; 20.5% in the assay with HS 578T breast. Also, the growth in the assay with NCI/ADR-RES ovarian is 42.9%.
In the case of `COc1cc(CCNc2nc3cc(N)cc(N)c3nc2-c2ccccc2)cc(OC)c1`, the growth was -39.6% (active) in the assay on RPMI-8226 leukemia; -22.2% (active) with OVCAR-8 ovarian; 13.4% with OVCAR-5 ovarian; 82.3% with SK-OV-3 ovarian; 27.8% with IGROV1 ovarian; -66.2% (active) in the assay with OVCAR-3 ovarian. Further, the growth is -70.5% (active) in the assay with HS 578T breast and 39.1% in the assay on NCI/ADR-RES ovarian.
For the compound `COC(=O)C1NC(=S)N(c2ccc(Cl)cc2)C1/C=C/c1ccccc1` (stereo unspecified), the growth with RPMI-8226 leukemia was 95.8%; in the assay on OVCAR-8 ovarian it was 101%; with OVCAR-5 ovarian it was 99.8%; in the assay on IGROV1 ovarian it was 106%; in the assay with OVCAR-3 ovarian it was 101%; in the assay with HS 578T breast it was 107%. Besides, the growth in the assay with NCI/ADR-RES ovarian was 90%.
